The results in this text go back to PubChem BioAssay AID624465 (National Center for Advancing Translational Sciences (NCATS), 2012).

The structures appear in SMILES notation. The campaign covered roughly 360,000 compounds. About 300 (0.083%) were called active. Only a selection was taken, and actives are over-represented in it overall. A number with no mark means an inactive call. No stated cut-off is given here; in the data, active means activation above about 40%; inconclusive means between about 15% and that limit; inactive means weaker than that.

D(2) dopamine receptor (Homo sapiens), sequence (P14416 whole entry, looked up): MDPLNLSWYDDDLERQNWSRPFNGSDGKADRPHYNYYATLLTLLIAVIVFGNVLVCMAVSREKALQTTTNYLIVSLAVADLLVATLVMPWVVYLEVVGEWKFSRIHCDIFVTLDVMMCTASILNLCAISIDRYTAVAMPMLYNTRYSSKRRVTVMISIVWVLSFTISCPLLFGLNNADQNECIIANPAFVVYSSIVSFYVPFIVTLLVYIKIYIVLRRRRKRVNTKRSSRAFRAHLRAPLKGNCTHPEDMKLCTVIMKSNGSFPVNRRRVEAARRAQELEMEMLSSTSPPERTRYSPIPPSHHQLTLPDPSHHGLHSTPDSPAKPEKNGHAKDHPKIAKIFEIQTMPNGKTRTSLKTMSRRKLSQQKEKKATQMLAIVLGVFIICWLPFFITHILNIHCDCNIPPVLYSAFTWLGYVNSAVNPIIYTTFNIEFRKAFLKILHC

This assay has as its target D(2) dopamine receptor (Homo sapiens) (UniProt P14416). The assay can be described thus: Beta-Arrestin HTS for Positive Allosteric Modulators of the Human D2 Dopamine Receptor: Agonists. The note with it: DiscoveRx PathHunter D2 beta-arrestin, luminescence, 90 min; hits give high values; 100% = 57 uM dopamine signal. The source says: There is great interest in identifying small molecule ligands for G-protein coupled receptors (GPCRs) as nearly 50% of all FDA-approved drugs target these important receptor proteins. […] Amongst the dopamine receptors (DARs), the D2 is arguably one of the most validated drug targets in neurology and psychiatry. For instance, all receptor-based antiparkinsonian drugs primarily work via stimulating the D2 DAR, whereas all FDA-approved antipsychotic agents are antagonists of this receptor. The D2 DAR is also therapeutically targeted in other disorders such as restless legs syndrome, tardive dyskinesia, Tourette's syndrome, and hyperprolactinemia.
To this end, a miniaturized qHTS screen was developed to be screened against the Molecular Libraries Small Molecule Repository (MLSMR). This assay seeks to identify agonists against the D2 DAR.
NIH Molecular Libraries Probe Production Network [MLPCN]
NIH Chemical Genomics Center [NCGC]
PI Name: David Sibley, National Institutes of Neurological Disorders and Stroke
DiscoveRx D2 cells were thawed from frozen stock and seeded at 2,100 cells/ 3 uL/well media (DiscoveRx Plating Reagent 2) with MultiDrop Combi dispenser (Thermo Scientific, Logan, UT) onto white tissue culture treated 1536-well Aurora plates (Brooks Automation, Chelmsford, MA) and allowed to attach overnight at 37 deg C, 5% CO2. Next, 23 nL/well of compound solutions in DMSO were added with a pintool transfer (Kalypsis, San Diego, CA). As the positive control, 1 uL/well dopamine (EC100, 57 uM final concentration) diluted in buffer (HBSS + 10 mM HEPES + SMB + 0.1% Tween-20) was dispensed to 1 column of each plate. The rest of the plate was dispensed with buffer only, 1 uL/well as well. The cells were stimulated by compounds or dopamine control for 90 minutes at 37 deg C, 5% CO2, after which 1.5 ul/well of DiscoveRx detection reagent was added with BioRAPTR FRD dispenser. The detection reagent was prepared by mixing of Galacton Star Substrate, Emerald II solution and PathHunter buffer (supplied by the assay kit) together at 1:5:19 proportion accordingly just prior to dispensing. The plates were incubated at ambient temperature for 1 hour and then the luminescent signal was read on ViewLux plate reader (PerkinElmer, Waltham, MA).
With `O=C(CS(=O)(=O)c1cn(Cc2ccc(Cl)cc2)c2ccccc12)N1CCOCC1`, the activation is -7.71%.
As for `C/C(=N\Nc1cccc(C(=O)O)c1)c1ccc2c(c1)Nc1ccccc1S2`, the activation is 41.5% (active).
As for `CCC1C(C#N)=C(SC)NC2=C1C(=O)CC(C)(C)C2` (stereo not given), the activation is -0.142%.
Then `CCN1C(=O)C(=O)N(CC(=O)Nc2cc(C)ccc2C)C1=O`, with -2.03%; and `COc1cccc(CNc2nc(NCc3cccs3)nc3ccsc23)c1`, with -1.88%; and `CCC(=O)N1c2ccc(S(=O)(=O)NCc3ccco3)cc2CC1C` (stereo not given), with 4.56%.
Under `COc1ccccc1N1CCN(S(=O)(=O)CCNC(=O)c2ccc(OC(C)C)cc2)CC1` stands 4.66%; under `COc1cc([N+](=O)[O-])cc([N+](=O)[O-])c1NC(=O)N1CCOCC1`, 5.63%; under `OCCN1CCN(CCO)C1=S`, -3.52%.
For the compound `CCC(=O)OCc1c(C(F)(F)F)nn(C)c1Oc1cccc(C(F)(F)F)c1`, the activation was -2.87%.
Then `COc1ccc(NC(=O)C2=NNC(=O)CC2)cc1S(=O)(=O)N1CCCCC1`, with 3.11%; and `O=S(=O)(NCCS(=O)(=O)N1CCN(c2ccccc2)CC1)c1ccc(F)cc1`, with -3.38%.
On to `CC(C)c1ccc(N(C(=O)c2ccco2)C(C(=O)NC2CCCC2)c2cccnc2)cc1` (stereo not given), for which the activation is 1.27%.
Then `Oc1ccc(CN2CCN(c3ncccn3)CC2)cc1`, with 57.4% (active).
On to `CN(C)C(=O)c1nc2ccc(Cl)cn2c1CN1CCN(c2ncccn2)CC1`, for which the activation was -28.2%.
Take `O=C(CN1CCN(S(=O)(=O)c2ccc3ccccc3c2)CC1)NC(=O)NC1CCCCC1`: the activation was -2.7%.
With `CCCCN(Cc1ccccc1)C(=O)C1CCN(Cc2sccc2C)CC1`, the activation is -2.44%.
Under `O=C1/C(=C\c2ccc([N+](=O)[O-])cc2)CS(=O)(=O)C/C1=C/c1ccc([N+](=O)[O-])cc1` stands -8.23%; under `CC1(C(=O)Nc2ccccc2Br)CCN1C(=O)CC1CC1` (stereo not given), -0.948%.
Under `CCOc1ccc(Nc2nc(Cc3nnc(SCC(=O)c4ccc(C)cc4)o3)cs2)cc1` stands 0.605%; under `COc1cc(C(=S)N2CCOCC2)cc(OC)c1OC(=O)c1ccc([N+](=O)[O-])cc1[N+](=O)[O-]`, 48% (active); under `CCOc1ccc(C(=O)NCC(=O)N2CCN(c3ccc(C(F)(F)F)cn3)CC2)cc1`, 9.96%.
Under `Brc1cnc2ccccc2c1N1CCCCC1` stands -0.246%; under `Oc1cc2c(cc1O)CN(C(=S)NCCc1ccc(Cl)cc1)CCC2`, -1.87%.
Take `Oc1ccccc1CNc1ncc(Br)cc1Br`: the activation is 0.262%.
Then `O=c1ccn([C@@H]2O[C@H](CNS(=O)(=O)c3cc4ccccc4s3)[C@@H](O)[C@H]2O)c(=O)[nH]1`, with -2.86%; and `Cc1noc(C)c1C(=O)NC(C)c1ccc2c(c1)OCO2` (stereo not given), with 2.73%; and `COc1cc(C(=S)N2CCOCC2)cc(OC)c1OC(=O)c1cc([N+](=O)[O-])c(C)c([N+](=O)[O-])c1`, with 4.7%.
Under `Cc1ccc(N=C2NC(=O)c3cccc([N+](=O)[O-])c32)cc1` stands 1.24%; under `CCC(C(=O)NC1CCCCC1)N(C(=O)c1snc(C(N)=O)c1N)c1ccc(OC)cc1OC` (stereo not given), -1.51%.
For `O=C(c1ccco1)N1CCN(Cc2cccc(C(F)(F)F)c2)CC1`, the activation is 41.8% (active).
As to `CNC(=O)c1csc(Cc2c(Cl)sc3ccc(Cl)cc23)n1`, the activation is 4.37%.
Then `CC(C)c1cccc(C(C)C)c1Nc1cn[nH]c1`, with 8.06%; and `c1cnc(N2CCN(c3ccc4ccccc4n3)CC2)nc1`, with -9.01%.
Then `COP1(=O)C[C@@H](O)[C@@H](O)[C@@H](COCc2ccccc2)O1` (stereo not given in full), with 0.955%; and `O=C(CSc1nnc2n1CCCN2)c1ccccc1`, with 1.27%; and `O=C(c1ccco1)N1CCN(C(=S)Nc2cc(F)cc(F)c2)CC1`, with 0.341%.
Then `CC1=CC=CN2C1=NC(=O)CC2(C)C(=O)N(CC(=O)NC1CCCC1)c1ccccc1C` (stereo not given), with 4.24%; and `COc1ccc([N+](=O)[O-])cc1NC(=O)c1ccc(N(Cc2ccccc2C)S(C)(=O)=O)cc1`, with 1.42%.
Consider `O=[N+]([O-])c1ccc(CN2CC(N3CC=CC3)CS2(=O)=O)cc1` (stereo not given), for which the activation was -1.85%.
Then `CCOC(=O)C(NS(=O)(=O)c1ccc(C)cc1)(C(F)(F)F)P(=O)(OCC(C)C)OCC(C)C` (stereo not given), with -3.61%.
Under `NC(=O)C(Cc1ccccc1)NC(=O)C12CC3CC(CC(C3)C1)C2` (stereo not given) stands -2.84%.
Regarding `COc1ccc(N2C(=O)C3C(C2=O)C(C(=O)c2ccccc2)N2CCCC32)cc1` (stereo not given), the activation was -3.43%.
`O=C(Nc1ccc(N2CCOCC2)nc1)c1c(F)cccc1F`: the activation is -1.59%.
Then `CCOC(=O)C(C)Sc1nnc(CSc2nc3nc(C)cc(C)n3n2)o1` (stereo not given), with -4.24%; and `O=C(CSc1ccsc1[N+](=O)[O-])N1CCCCC1`, with -4.54%; and `Cc1cc2c(cc1C)NC1(C[C@H]3CCC(=O)N4CC[C@@H](C1)[C@@H]34)C(=NC(C)(C)CC(C)(C)C)N2` (stereo not given in full), with 1.8%.
As for `O=C(Nc1ccc(Cl)c(Cl)c1)N1CC=C(c2ccccc2)CC1`, the activation is -2.15%.
Then `COc1ccc(C(=O)O/N=C(\N)c2ccccn2)cc1[N+](=O)[O-]`, with 42.1% (active); and `C/C=C/C(=O)Nc1nnc(C(C)C)s1`, with -0.338%.
Consider `CN1C(=O)/C(=C/C=C2\SCCN2C)OC1=S`, for which the activation was -3.31%.
Then `CO/N=C/c1cn(-c2ccc(Cl)cc2)nn1`, with -5.2%.
Take `COc1ccc(CC(=O)NC(C)c2ccc(Cl)c(Cl)c2)cc1S(=O)(=O)N1CCOCC1` (stereo not given): the activation is -3.32%.
Consider `CCn1c(SCC(=O)Nc2cccc(F)c2)nnc1-c1cc2cc(Br)ccc2o1`, for which the activation was 0.906%.
Under `Cc1ccc(-c2csc(C(C#N)=C(O)CN3CCN(C(=O)c4ccco4)CC3)n2)cc1` stands 9.93%.
